Screens deposited in PubChem BioAssay by National Center for Advancing Translational Sciences (NCATS).
An excerpt weighted towards active compounds, which were near 8.3% of everything screened.
HCV inh: qHTS Assay for Inhibitors of Hepatitis C Virus (HCV). hit rate 3.4% among 340,000. Huh7.5.1 HCVcc-Cre infection, luciferase reporter, 44 h. Potency, µM (titrated, usually from 41.8 µM), for inactives: top-dose activity change, negative = inhibition, actives largely listed as inhibitors; also: potency is read from the fitted curve at half-maximal effect
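Infectious HCVcc-Cre (~0.5 moi) was added to cells just after compound, with cells seeded 4 h earlier at 1,000 per well. Luciferase activity after 44 h culture reported infection; substrate was incubated 15 min at room temperature before reading.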
FMDV antiviral: High Throughput Screening for Foot and Mouth Disease Virus Antivirals | FMDV antiviral cell-based qHTS | Potency, µM (series often up to 57.9 µM), inactives show at the top dose activity change, negative = inhibition, usual class: inhibitors | hit rate 1.2% among 410,000; calls by dose curve; tested in HEK293T cells; also: read-out not given here; potency is read from the fitted curve at half-maximal effect; nearly all actives have a fitted effect of over 45% in size
LASV entry inh: qHTS for Inhibitors of binding or entry into cells for Lassa Virus; hit rate 1.2% among 300,000; Potency, µM (titrated, usually from 37.9 µM), for inactives: top-dose activity change, negative = inhibition, actives largely listed as inhibitors; Lassa virus pseudotype entry inhibition, cell reporter; AID 540256, 2011; calls by dose curve; tested in HEK293 cells; also: potency is read from the fitted curve at half-maximal effect; nearly all actives have a fitted effect of over 50% in size
Giardia FBPA inh: qHTS Assay for Inhibitors of Fructose-1,6-bisphosphate Aldolase from Giardia Lamblia. purified Giardia FBPA. Potency, µM (top dose mostly 59.6 µM), for inactives: at the top dose activity, negative = inhibition, actives largely listed as inhibitors. hit rate 0.71% among 290,000. AID 2451, 2010; also: potency is read from the fitted curve at half-maximal effect; nearly all actives have a fitted effect of over 55% in size
Target sequence (A8B2U2 whole entry, looked up): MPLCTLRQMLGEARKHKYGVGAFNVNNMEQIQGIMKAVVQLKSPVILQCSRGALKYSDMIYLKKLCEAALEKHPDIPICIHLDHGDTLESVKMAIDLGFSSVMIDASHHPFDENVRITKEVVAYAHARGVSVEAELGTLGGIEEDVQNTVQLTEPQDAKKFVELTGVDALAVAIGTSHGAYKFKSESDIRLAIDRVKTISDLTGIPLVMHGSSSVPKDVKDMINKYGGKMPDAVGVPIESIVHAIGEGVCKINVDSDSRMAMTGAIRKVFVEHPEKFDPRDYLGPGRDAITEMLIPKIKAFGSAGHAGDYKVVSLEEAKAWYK
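40 nM FBPA preincubated 10 min at RT with compound (up to 57.5 uM final), then substrate plus GAPDH/TPI/NAD/arsenate coupling and diaphorase/resazurin added. Fluorescence read after 20 min at RT, 525/598 nm.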
HCMV inh: qHTS Assay for inhibitors of the human cytomegalovirus (HCMV) | activity change, negative = inhibition, % at 57.5 µM | HFF cells, HCMV-luciferase reporter, 72 h; active compounds read low | hit rate 4.5% among 410,000 | AID 1259415, 2018; in the data active = activity change below about -60%; inconclusive = no clear call, values can overlap the other calls; inactive = above about -39%
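After 16 h attachment at 37C, HFF cells received test compound and HCMV-luciferase (1 PFU/cell); reporter luminescence read 72 h later, data normalized against buffer-only and known inhibitor Salinomycin.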
Marburg entry inh: qHTS for inhibitors of binding or entry into cells for Marburg Virus; Marburg virus pseudotyped entry inhibition, cell reporter; Potency, µM (doses to about 37.8 µM), for the others: top-dose activity change, negative = inhibition, hits mostly inhibitors; hit rate 1.8% among 300,000; AID 540276, 2011; calls by dose curve; tested in HEK293 cells; also: potency is read from the fitted curve at half-maximal effect
The depositor's hits bear a star; ? = inconclusive; · = no result given; [ ] = remark or other dose. Unless noted, calls follow the shape of the dose curve; as a rule, active = well fitted curve in the direction sought with a large enough effect; inconclusive = small, poorly fitted or top-dose-only effect, or another doubt; inactive = no such curve, though single readings can be large; an effect the other way counts as inactive or inconclusive. % is scaled to controls: 0 for no effect and ±100 for the full control effect.

SMILES	HCV inh	FMDV antiviral	LASV entry inh	Giardia FBPA inh	HCMV inh	Marburg entry inh
COc1ccc(CCNC2=C(Cl)C(=O)N(CCc3ccccc3)C2=O)cc1OC	13µM*	22µM*	-26%	-8%	-15	?
O=C(Oc1ccc[nH]c1=O)c1ccccc1	·	-6%	·	·	-24	·
COc1ccccc1NC(=O)c1sc2nc3n(c(=O)c2c1C)N=C(c1cccc(Br)c1)CS3	·	-11%	28%[46.1 µM]	·	24	·
COc1cccc(NC(=O)C2CCCN(S(=O)(=O)c3cn(C(C)C)cn3)C2)c1 (centres undefined)	·	6%	5%[46.1 µM]	·	8	·
Cc1sc2ncnc(N3CCC(C(=O)NNC(=O)c4ccc(Cl)cc4)CC3)c2c1C	?	25µM*	13%	·	?	-27%
CCC(CO)Oc1cc(NCc2ccccc2Cl)c2ncn(C(C)C)c2c1 (centres undefined)	2.2µM*	6%	·	·	28	·
CCN(CC(=O)Nc1ccccc1C(F)(F)F)C(=O)c1ccccc1Cc1ccccc1	-16%	-6%	11µM*	·	1	?
CN(C)c1ccc(/C=C2\N=C(c3ccc(Cl)c([N+](=O)[O-])c3)NC2=O)cc1	3%	-7%	?	0%	-11	-31%[46.1 µM]
COc1cc(OC)c(NC(=O)c2noc3c2CSc2ccccc2-3)cc1Cl	·	0%	?	·	-28	-7%[46.1 µM]
O=c1c(-c2cc(-c3ccc(F)cc3)nc3c2COc2ccc(Cl)cc2-3)coc2ccc(F)cc12	·	-12%	-10%[46.1 µM]	·	-21	-6%[46.1 µM]
Fc1ccccc1NC(=S)NNc1ncc(C(F)(F)F)cc1Cl	?	?	?	20%	-39	7.9µM*
CCc1ccc(-c2cc(C)no2)cc1S(=O)(=O)NCCN1CCC(C)CC1	?	23%	-30%[46.1 µM]	-6%	0	?
O=C(CSC1c2ccccc2-c2ccccc21)N/N=C/c1ccccc1O	?	?	12µM*	-25%	-96*	8.2µM*
C=CCOC(=O)N[C@H](c1cccc(C(F)(F)F)c1)C(C(C)=O)C(C)=O	·	·	·	-6%	·	-5%[14.2 µM]
CCCOc1ccc(C(=O)Nc2nc(C)c(Cc3ccc4c(c3)OCO4)s2)cc1	3.5µM*	-19%	10%	3%	?	35%
COC(=O)c1ccc2c(=O)n(Cc3ccc(C(=O)NC(C)C)cc3)c(=S)[nH]c2c1	7.9µM*	25%	?	3%	-25	?
Cc1ccc(C)c(Nc2nnc(-c3ccc(C)c(S(=O)(=O)NCC4CCCO4)c3)c3ccccc23)c1 (centres undefined)	·	1%	-16%[46.1 µM]	·	-104*	?
CC(=O)n1c2ccccc2c2c1c1ccccc1n2C	2.2µM*	-8%	4%	0%	66	-12%
Cc1cc(SCC(=O)N/N=C/c2ccc(O)cc2O)c(C)cc1Br	?	?	4.6µM*	-6%	-83*	?
COc1cc(/C=N/NC(=O)c2ccncc2)ccc1OC(C)=O	9%	-5%	·	-12%	-11	·
CC(=O)N1CN(C2CC(C)(C)NC(C)(C)C2)Cc2c1sc1c2CCCC1	?	-19%	?	-4%	-63*	?
CN(C)CCCN(C(=O)c1ccco1)c1nc(-c2ccc(Cl)cc2)cs1	11µM*	-14%	·	-6%	112	·
O=C(c1cnccn1)N1CCC2(CC1)CN(c1ncccn1)C2	·	-9%	·	0%	·	·
CCc1ccc(OCC(=O)NC(NC(=S)Nc2ccccc2C)C(Cl)(Cl)Cl)cc1 (centres undefined)	?	-9%	?	4%	?	?
COc1ccc(-c2oc3ncn4nc(COc5ccccc5C)nc4c3c2-c2ccc(OC)cc2)cc1	·	-5%	5%[46.1 µM]	·	6	·
Cc1c(NS(=O)(=O)c2ccccc2)cc(Cl)c(O)c1C	?	5%	11%	?	-8	5%
CC[n+]1c(/C=C/Nc2ccccc2)oc2ccccc21	8%	-30%	?	-23%	?	?
O=C(NCc1ccncc1)[C@@H]1CCCN1C(=O)[C@@H]1CCCN1C(=O)c1ccccc1	·	-26%	·	·	-4	·
COc1cc(C(=O)N2CCC(N3CCN(C)CC3)CC2)ccc1Nc1ncc2c(n1)N(C)c1ccccc1C(=O)N2C	·	·	·	·	-73*	·
